Compounds without any hit were thinned out: in the full panel of roughly 79,000, 15% have a hit. Values without a mark were called inactive. Active and inactive are the calls of the source. No stated cut-off is given here; in the data, active means growth inhibition above about 70%; inactive means the rest.

This assay in a line: NCI Yeast Anticancer Drug Screen. Data for the cln2 rad14 strain (AID 165).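 Further: 0% = growth equal to vehicle treated cultures.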 As to conditions: S. cerevisiae cln2 rad14 strain, at 50.0 µM, stronger effect = higher value. The procedure:
Growth inhibition of yeast strains with defined genetic alterations is measured as a screen for potential anti-cancer activity. Selected strains with alterations in DNA damage repair or cell cycle control were exposed to compounds and growth inhibition was measured relative to vehicle treated controls. The strain used in this assay is cln2 rad14
As to `O=S(=O)(O)C(C(I)I)S(=O)(=O)O`, the growth inhibition is -34.5%. Next, `Cc1ccc(C)c2c1CCC2=O`: -19.2%; `COC1CC(OC(=O)c2ccc([N+](=O)[O-])cc2)C(COC(=O)c2ccc([N+](=O)[O-])cc2)O1` (stereo not given): -1.1%. Take `Oc1ccc(N=Cc2ccc(OCc3ccccc3)cc2)cc1`: the growth inhibition was 0.25%. Turning to `CC(=O)c1cc(O)ccc1O`, the growth inhibition was -11.1%. `Cc1ccc(S(=O)(=O)NC(=O)NCCSSCCNC(=O)NS(=O)(=O)c2ccc(C)cc2)cc1`: the growth inhibition is -1%. With `Nc1nc2nnc(-c3ccccc3)c(-c3ccccc3)n2n1`, the growth inhibition was 13.8%. As to `CSc1cnc2ccccc2n1`, the growth inhibition is 13.1%.

As for `NC(=O)OCCO`, the growth inhibition is 9.65%. With `NC(=S)N/N=C/c1ccc(OC(=O)COc2ccccc2)cn1`, the growth inhibition is 7.45%. As for `COC(CCCl)c1ccc(Cl)cc1` (stereo not given), the growth inhibition is -4.5%. For `Nc1ccc(F)c(Cl)c1F` the value was -24.8%. As for `S=C(NCc1ccccc1)N1CCC(CCCC2CCN(C(=S)NCc3ccccc3)CC2)CC1`, the growth inhibition is 6%.

Consider `O=C(O)c1ccc(OCc2ccccc2)cc1`, for which the growth inhibition was -1.85%. For `CC(C)(C)[Si](C)(C)OCC1OC(n2cnc3c(N)ncnc32)CC1OS(C)(=O)=O` (stereo not given), the growth inhibition was -3.15%. As to `Cc1cc2nc(C)c(C)nc2cc1C`, the growth inhibition is 7.75%. `CN(CCCN(C)CCC1CCCCC1)CCC1CCCCC1`: the growth inhibition is 54.8%. Consider `Oc1cccc(CNC2CCCCC2)c1`, for which the growth inhibition is 10.2%. For `Cc1ccc(OC(=O)c2ccccc2)cc1` the value was -6.75%; for `CN(C(=S)S(=O)(=O)C12CC3CC(CC(C3)C1)C2)c1ccccc1`, -11.5%. Consider `Nc1ncc([N+](=O)[O-])cn1`, for which the growth inhibition was -13.8%. For `CCOC(=O)c1ccc(Nc2sc(C(=O)c3ccc(Br)cc3)c(N)c2C#N)cc1`, the growth inhibition was 20.3%. In the case of `CCOC(=O)C(C#N)=C1CCN(C)CC1`, the growth inhibition was 10.2%. As to `CN=S(=O)(OCCCCCOS(=O)(=NC)c1ccc(C)cc1)c1ccc(C)cc1` (stereo not given), the growth inhibition was -43.4%. `C=CCOc1ccc(Cl)cc1Cl`: the growth inhibition is 4.6%.

Turning to `CS(=O)CC(=N\O)/C(CS(C)=O)=N\O` (stereo not given), the growth inhibition is -8.85%. As to `O=c1cc(C(F)(F)F)[nH]c(=S)[nH]1`, the growth inhibition was -20.9%. On to `Oc1cc2ccccc2c(-c2c(O)c(O)cc3ccccc23)c1O`, for which the growth inhibition was 83.6% (active). For the molecule `CCN(CC)CCCC(C)NC(=S)N/N=C(\C)c1ccccn1` (stereo not given), the growth inhibition is 11.2%. For `COC1OC(C(COC(C)=O)OC(C)=O)C(OC(C)=O)C(OC(C)=O)C1OC(C)=O` (stereo not given) the value was -46.5%; for `c1ccc(Oc2c3ccccc3nc3ccccc23)cc1`, 4.25%. Next, `CCC(C)c1c(N)n(S(=O)(=O)c2ccc(C)cc2)oc1=O` (stereo not given): -25%; `O=C(O)c1cc(I)ccc1O`: -33.8%. For the molecule `CC(=O)N(CCCCCCN(C(C)=O)C(C)=O)C(C)=O`, the growth inhibition was -0.55%.

As for `CSc1nc2[nH]ncc2c(=O)[nH]1`, the growth inhibition is -40.6%. For the molecule `CC(=O)NNC(=S)/N=C\C(C(=O)c1ccccc1)=C(/O)c1ccccc1`, the growth inhibition was 2%. For the molecule `COc1ccc(C2CC(c3ccccc3)=Nc3ccccc3S2)cc1` (stereo not given), the growth inhibition was -11.3%. For `C=CCC(OC(C)=O)c1ccc(OC)c(OC)c1` (stereo not given), the growth inhibition is -13.9%. `NC(CCl)=NCC12CC3CC(CC(C3)C1)C2`: the growth inhibition was 14.8%. As to `O=Cc1c(O)c2ccccc2[nH]c1=O`, the growth inhibition is 9.5%.

Values taken from PubChem BioAssay (NCI).
